This is an account of results in PubChem BioAssay AID2685 (National Center for Advancing Translational Sciences (NCATS), 2010).

Screen size: about 320,000 compounds; about 2,100 (0.66%) were called active. Inconclusive results (about 53%) are left out. Calls follow the shape of the dose curve; as a rule, active = well fitted inhibition curve with a large enough effect in the signal ratio, with a control signal flat (not every such curve was filed as active); inconclusive = small, poorly fitted or top-dose-only effect, or effect the other way, or a change in a side signal; inactive = flat fitted curve, though single readings scatter; the % refers to the signal ratio. What follows is part of a selection rich in actives, with near analogues and random picks from the rest.
Potency is read from the fitted curve at half-maximal effect.

This experiment in a line: qHTS Assay for Lipid Storage Modulators in Drosophila S3 Cells.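 As to cell number change: cells counted by Cell Tracker Red CMTPX staining in the red channel.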 As to lipid storage change, negative = inhibition: % is scaled to controls: 0 for no effect and ±100 for the full control effect. The conditions noted are these: BODIPY lipid droplet fluorescence, 18-24 h, cells fed with added oleic acid; cell number change: measured here: cell count max response; series mostly up to 46.1 µM. In short, it runs like this:
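Drosophila S3 cells got compounds at several concentrations plus oleic acid (400 uM solution). Laser-scanning cytometry with 488 nm excitation read lipid droplets at 500-530 nm and cells at 575-640 nm. Percent activity was relative to 20 uM Triacsin C.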
Regarding `Cc1cc(CN2CCCC(N3CCc4ccccc4C3)C2)cc(C)c1O` (configuration not stated), the Potency result is “inactive” and the cell number change came out at -2.22%.
For `CCOC(CCn1c(SCC(=O)NC2CCCC2)nc2ccccc2c1=O)OCC`, in that order: “inactive” and 7.57%.
Regarding `Cc1cccc(/C=C2\Sc3ccc(C(=O)N4CCC(C)CC4)cc3N(C)C2=O)c1`, the Potency entry was “inactive”.
With `COc1ccc(-n2c(=O)c(CCC(=O)N(C)Cc3ccccc3C)nc3ccccc32)cc1`, the Potency entry is “inactive” and the cell number change is 24.8%.
For the compound `O=C(Nc1nc2ccccc2[nH]1)c1cccc([N+](=O)[O-])c1`, the Potency result was “inactive” and the cell number change was -8.28%.
For `COc1cc(-n2nc(C)c3c2OC(N)=C(C#N)C3c2ccccc2)c(Cl)c(Br)c1O` (configuration not stated), in that order: “inactive” and -5.47%.
The like results for `COc1cccc(NC2=NC3(CCCCC3)N=C(N)N2)c1` were, in that order, 6.51 µM (active) and 5.89%.
Consider `COc1ccc(CCN2C(=O)/C(=C\c3ccco3)SC2=S)cc1OC`, for which the Potency entry was “inactive” and the cell number change was found to be -20.3%.
Consider `O=C(CSc1ncccn1)Nc1ccccc1`, for which the Potency entry was “inactive” and the cell number change is 17.6%.
Consider `COc1ccc(C)cc1NC(=O)NCCC1=CCCCC1`, for which the Potency result is “inactive”.
Consider `COc1ccccc1C(=O)C1CCCN(Cc2cccc3nccnc23)C1` (configuration not stated), for which the Potency result is “inactive” and the cell number change came out at 15%.
On to `O=C1N=C(N2CCN(c3cccc4ccccc34)CC2)S/C1=C/c1cccs1`, for which the Potency entry was “inactive”.
Consider `CSc1ccc(C(=O)C2CCCN(C(=O)c3cc4cc(F)ccc4[nH]3)C2)cc1` (configuration not stated), for which the Potency entry was “inactive” and the cell number change is 18.3%.
For `Fc1ccc(-n2c(CN3CCCCC3)n[nH]c2=S)cc1`, in that order: 1.64 µM (active) and -100%.
For `Cc1cccc(C(CC(=O)N2CCCCC2)c2ccccc2)c1O` (configuration not stated), the Potency result was “inactive” and the cell number change was -18.8%.
For the compound `COc1ccc(S(=O)(=O)N2CCC(C(=O)N[C@@H](C)C(=O)NCc3ccc(F)cc3)CC2)cc1`, the Potency result was “inactive” and the cell number change was 13.5%.
For `CCOc1ccc(C(=O)NNC(=O)c2cc(S(=O)(=O)N3CCOCC3)ccc2Cl)cc1`, the Potency was 25.9 µM (active) and the cell number change was determined as 8.57%.
In the case of `COc1ccc(S(=O)(=O)Nc2cccc(-n3cnnn3)c2)cc1`, the Potency entry was “inactive” and the cell number change was -4.25%.
For `O=C(Nc1ccc(C2CC2(Cl)Cl)cc1)c1cccc([N+](=O)[O-])c1` (configuration not stated), the Potency is 20.6 µM (active) and the cell number change was -18.3%.
The like results for `C/C(=N\Nc1nccnc1Cl)c1ccc([N+](=O)[O-])cc1` were, in that order, “inactive” and -11.4%.
Take `Cc1ccc(C(=O)NCCNC(=O)c2ccco2)cc1C`: the Potency result is “inactive” and the cell number change is 19.6%.
For the compound `COC(=O)c1ccc(COC(=O)c2cnccn2)cc1`, the Potency entry was “inactive” and the cell number change was 9.29%.
Take `Cc1ccc(S(=O)(=O)CC(=O)Nc2ncc([N+](=O)[O-])s2)cc1`: the Potency entry is “inactive” and the cell number change was found to be -14.4%.
For `Cc1cc(-c2nnc(CCC(=O)N(C)CCc3ccccc3)o2)no1`, in that order: “inactive” and 4.46%.
In the case of `COc1cccc(C(=O)NC(=S)Nc2cccnc2)c1`, the Potency entry was “inactive” and the cell number change amounted to -2.34%.
For `O=C(Nc1ccc(Cl)c(S(=O)(=O)N2CCCCC2)c1)c1ccco1`, in that order: 0.291 µM (active) and 11.9%.
The like results for `CN(c1ccccc1)S(=O)(=O)c1cccc(NC(=O)CSc2nnc(C3CC3)n2C)c1` were, in that order, 23.1 µM (active) and 4.1%.
Regarding `CC1CCCCN1C(=O)CSc1nnc2c(n1)[nH]c1ccc(F)cc12` (configuration not stated), the Potency result is “inactive” and the cell number change was 8.7%.
Consider `O=C(CNS(=O)(=O)c1cccc2nonc12)NCc1ccc(F)cc1`, for which the Potency entry was “inactive”.
As to `CCN=C1S/C(=C\c2cc(Br)c(O)c(OC)c2)C(=O)N1CC`, the Potency result was “inactive” and the cell number change was determined as -10.5%.
As to `Cc1ccc(NS(=O)(=O)c2cc(C(=O)N3CCN(C)CC3)ccc2C)cc1C`, the Potency result was “inactive”.
`Cc1ccc(C2=NC3(CCCC3)NC2=S)cc1`: the cell number change was 8.14% and the lipid storage change, negative = inhibition is 6.56% [at 9.22 µM] (inactive).
`Cc1ccc(C(=O)Nc2ncc([N+](=O)[O-])s2)cc1`: the Potency was 23.1 µM (active) and the cell number change is -15.4%.
Take `O=C(O)CNS(=O)(=O)Cc1ccccc1`: the Potency entry was “inactive” and the cell number change is 2.83%.
As for `CCNC(=S)N1CCN=C1Nc1nc(C)cc(C)n1`, the Potency result is “inactive” and the cell number change amounted to 8.32%.
The like results for `Cn1c(-c2ccccn2)[n+](C)c2ccccc21` were, in that order, “inactive” and 8.68%.
As for `O=C(Nc1ccc(F)cc1)C(c1ccccc1)N1CCN(C(=O)c2ccco2)CC1` (configuration not stated), the Potency result was “inactive”.
As to `CCc1cc(=O)oc2c3c(cc(OCC(=O)NCc4cccnc4)c12)OC(C)(C)CC3`, the Potency was 7.31 µM (active) and the cell number change is 1.59%.
For the compound `COc1cc(/C=C/C(=O)OCC(=O)c2c[nH]c3ccccc23)ccc1OC(F)F`, the Potency entry is “inactive” and the cell number change was determined as -14.2%.
The like results for `Cc1ccc(N=Nc2ccc(C)cc2NC(=O)Nc2ccccc2F)cc1` were, in that order, “inactive” and 4.52%.
`COc1ccccc1CNC(=O)c1ccc(C)s1`: the Potency entry is “inactive” and the cell number change was 2.24%.
Turning to `COc1ccc(NS(=O)(=O)c2ccc(N3CC(O)=C(c4ccccc4)C3=N)cc2)cc1`, the Potency result was “inactive” and the cell number change is 18.3%.
Take `Cc1cc(C)cc(-n2ccn(CC(=O)NCCc3ccccc3)c(=O)c2=O)c1`: the Potency entry was “inactive” and the cell number change amounted to -3.95%.
The like results for `CCCCC(C)(O)C/C=C/[C@H]1[C@H](O)CC(=O)[C@@H]1CCCCCCC(=O)OC` (some centres not stated) were, in that order, 23.1 µM (active) and -1.2%.
Turning to `CC1=Nc2ccccc2/C1=C\c1nc(-c2ccc(F)cc2)oc1O`, the Potency is 4.11 µM (active) and the cell number change was -8.49%.
With `CCc1ccc(NC(=O)CN2C(=O)CSC2=O)cc1`, the Potency entry is “inactive” and the cell number change is -0.41%.
As for `N#Cc1ccccc1OCC(=O)Nc1ccc2c(c1)OCCCO2`, the Potency entry is “inactive” and the cell number change is 0.833%.
Regarding `O=C(NCCCn1ccnc1)c1ccc2ccccc2c1`, the Potency result was “inactive”.
Regarding `O=C(NC(=S)Nc1ccc(S(=O)(=O)Nc2nccs2)cc1)c1ccccc1F`, the Potency entry was “inactive” and the cell number change was 13%.
As for `COc1ccc(NC(=O)c2oc3ccccc3c2CSC)cn1`, the Potency was 23.1 µM (active) and the cell number change turned out to be 1.61%.
In the case of `COc1cccc(C(=O)Nc2ccc3ccccc3c2)c1`, the Potency result was “inactive” and the cell number change turned out to be 24%.
For the compound `Cn1c(SCC(=O)N2CCc3ccccc3C2)nnc1-c1ccncc1`, the Potency entry is “inactive” and the cell number change was 6.69%.
With `Cc1ccc2c(CN3CCN(Cc4ccccc4)CC3)cc(=O)oc2c1`, the Potency result is “inactive” and the cell number change worked out at 22.5%.
As to `CC(=O)Nc1ccc(S(=O)(=O)N2CCCN(S(=O)(=O)c3ccc(C)cc3)CC2)cc1`, the Potency entry is “inactive” and the cell number change stood at -14.2%.
As to `Cc1cc(=O)oc2cc(OCc3ccc(C(=O)OCC(=O)NC4CCS(=O)(=O)C4)cc3)ccc12` (configuration not stated), the Potency entry was “inactive” and the cell number change worked out at 8.28%.
For `O=C(CCc1nnc(C2(c3ccc(Cl)cc3)CCC2)o1)NC1CC1`, in that order: “inactive” and 6.23%.
The like results for `O=C(Nc1ccccc1C(=O)Nc1ccccn1)c1cccc([N+](=O)[O-])c1` were, in that order, “inactive” and 6.61%.
For the compound `Cc1cccc(C)c1NC(=O)CN(C)C(=O)c1cccc(-n2cccc2)c1`, the lipid storage change, negative = inhibition is 9.6% [at 0.0737 µM] (inactive).
Turning to `CCc1c(C(C)S(=O)(=O)c2ccc(C)cc2)[nH]c(=O)n1-c1ccc(C)cc1` (configuration not stated), the Potency is 29.1 µM (active) and the cell number change is -0.34%.
For the compound `C=CCN(C(=O)c1csnn1)C(C(=O)NC1CCCCC1)c1ccccc1F` (configuration not stated), the Potency is 13 µM (active) and the cell number change is 2.14%.
